Source: PubChem BioAssay AID518 (Sanford-Burnham Center for Chemical Genomics, 2006)
Out of some 64,000 compounds screened, about 55 (0.09%) were called active. Only a sample is shown. Values without a mark were called inactive. No rule for the calls is given here.

Biological target: Alkaline phosphatase, tissue-nonspecific isozyme (Homo sapiens) (UniProt P05186)
Assay: human TNAP enzyme inhibitors, biochemical, luminescent (AID 518);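 also: plate controls were vehicle for no effect and reference inhibitor for full effect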
Details: purified TNAP enzyme, luminescent substrate readout; at 20 µM; active compounds read high

Alkaline phosphatase, tissue-nonspecific isozyme (Homo sapiens), sequence (P05186 whole entry, looked up): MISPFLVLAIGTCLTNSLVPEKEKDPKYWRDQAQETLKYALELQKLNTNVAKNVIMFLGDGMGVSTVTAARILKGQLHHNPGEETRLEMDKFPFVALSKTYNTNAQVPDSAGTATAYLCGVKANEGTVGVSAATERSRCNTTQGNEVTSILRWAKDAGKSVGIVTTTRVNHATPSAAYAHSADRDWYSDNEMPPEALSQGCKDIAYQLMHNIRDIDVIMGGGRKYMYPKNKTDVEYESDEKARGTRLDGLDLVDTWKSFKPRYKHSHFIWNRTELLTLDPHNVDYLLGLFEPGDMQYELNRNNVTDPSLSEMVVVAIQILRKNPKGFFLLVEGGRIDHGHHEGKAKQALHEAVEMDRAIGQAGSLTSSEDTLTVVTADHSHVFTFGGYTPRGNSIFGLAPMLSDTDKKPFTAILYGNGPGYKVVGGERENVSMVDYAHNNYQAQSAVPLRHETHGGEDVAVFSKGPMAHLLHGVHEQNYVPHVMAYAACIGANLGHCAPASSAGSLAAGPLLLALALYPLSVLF

Row | SMILES | inhibition [%]
1 | Cc1ccc(N(CC(=O)N2CCN(c3ccc(F)cc3)CC2)S(=O)(=O)c2c(C)nn(C)c2C)cc1 | 8.6
2 | O=C(c1ccc(Cl)cc1)N1CCC(c2nc(-c3cccs3)no2)CC1 | 13.1
3 | CCC(CC)C(=O)NCCNC(=O)C(CC)CC | 10.5
4 | Cc1ccc(OCC(=O)N2CCN(C(=O)CCC3CCCC3)CC2)cc1 | 6.3
5 | Cc1cc2c(c(=O)n1CCN(C)C)C(c1ccccc1Br)C(C#N)=C(N)O2 (stereo unspecified) | 9.3
6 | COCCNC(=O)Nc1ccc2c(c1)N(C)C(=O)CS2 | 1.5
7 | O=C(c1cc2ccccn2n1)N1CCN(Cc2ccccc2)CC1 | 2.9
8 | Cc1onc(-c2ccccc2Cl)c1C(=O)Nc1ccc(-c2cn3cccnc3n2)cc1 | 4.9
9 | CCOC(=O)CN1CC23C=CC(O2)C(C(=O)O)C3C1=O (stereo unspecified) | 5.4
10 | O=C(CSc1nnc(-c2cccnc2)n1-c1ccccc1)Nc1ccccn1 | 2.6
11 | COc1ccc(OC)c(S(=O)(=O)NC2CCN(Cc3ccccc3)CC2)c1 | 6.7
12 | CC(C)(C)n1ncc2c(=O)n(CC(=O)N3CCCc4ccccc43)cnc21 | 4
13 | COc1ccc(-c2nnc(SCC(=O)N3CCOCC3)o2)cc1 | 3.7
14 | Cc1nn(Cc2ccccc2)c(C)c1CCC(=O)O | 7.6
15 | N#Cc1ccccc1NC(=O)c1ccccc1OCC(=O)NCc1ccco1 | 7
16 | COC(=O)c1ccc(NC(=O)COc2ccc(S(=O)(=O)NC(C)C)cc2)cc1 | -1.4
17 | O=C1CC(c2ccco2)Cc2nc(N3CCN(Cc4ccc5c(c4)OCO5)CC3)ncc21 (stereo unspecified) | 10.2
18 | Cc1noc(C)c1S(=O)(=O)N1CCC(C(=O)N(C)Cc2ccccc2)CC1 | -0.3
19 | CN(Cc1ccccc1)Cc1c(F)cccc1F | 5.6
20 | CN1C(=O)CS(=O)c2ccc(C(=O)NC3CC3)cc21 (stereo unspecified) | 10
21 | CCc1c(C)nc2ncnn2c1N1CCC(C(=O)NCc2cccc(OC)c2)CC1 | 13

Row | SMILES | inhibition [%]
22 | Cc1ccc(NC(=O)C2CCCN2S(=O)(=O)c2ccc3c(c2)CCC(=O)N3)cc1Cl (stereo unspecified) | 9
23 | N#Cc1cc(Sc2ccccn2)c(Sc2ccccn2)cc1C#N | 10.6
24 | CC(=O)Nc1nc2ccccc2n1CCOc1ccccc1 | 4.8
25 | O=C(C1CCCN(S(=O)(=O)c2cccc3cccnc23)C1)N1CCN(c2ccc(F)cc2)CC1 (stereo unspecified) | 14.6
26 | O=c1c2ccccc2nc(SCc2nnc(-c3ccccc3)o2)n1-c1ccccc1 | 3.6
27 | O=C(O)c1ccc(S(=O)(=O)c2ccccc2)cc1 | 8.6
28 | CC(=O)C(Sc1nc(-c2ccco2)nc2c1c(=O)n(C)c(=O)n2C)C(=O)N(C)C (stereo unspecified) | 6
29 | COc1cccc(N2CCN(C3CC(=O)N(c4ccc(F)c(Cl)c4)C3=O)CC2)c1 (stereo unspecified) | 7.6
30 | O=C(c1ccc(-c2ccccc2)cc1)N1CCN(c2nc3ccccc3o2)CC1 | -3.8
31 | COc1cc(/C=N/n2cnnc2)ccc1OCCOc1ccccc1 | 2.9
32 | COc1ccc(OCc2nc(C#N)c(N3CCN(c4ccc(OC)cc4)CC3)o2)cc1 | 16.1
33 | O=S(=O)(NCCc1cn2ccccc2n1)c1cccs1 | 1.2
34 | CC(=O)N1CCC(N(C(=O)Nc2ccc(C)c(C)c2)C2CCCC2)CC1 | 6.3
35 | CC1Cc2ccccc2N1C(=O)C1CCCN(S(=O)(=O)c2cccc3nsnc23)C1 (stereo unspecified) | 15.5
36 | O=C(CSCc1ccccc1)N1CCN(c2ccc(F)cc2)CC1 | 5.6
37 | CSc1nc2c(c(=O)[nH]c(=O)n2C)n1C/C=C(\C)Cl | 11.8
38 | O=C(Cn1ncc2c1-c1ccccc1OC2)N1CCN(c2ccccn2)CC1 | 16.3
39 | Cn1c(SCC(=O)N2CCOCC2)nnc1-c1ccccc1 | 3.9
40 | CCOc1cccc(-c2nnc3sc(-c4cc(OC)c(OC)cc4OC)nn23)c1 | 8.9
41 | CC(NC(=O)C(c1ccccc1)c1ccccc1)C(=O)O (stereo unspecified) | 10
42 | CN(CC(=O)NCCC1=CCCCC1)S(=O)(=O)c1ccc2c(c1)CCC(=O)N2 | 6.5

Row | SMILES | inhibition [%]
43 | Cc1csc(NC(=O)CSc2nnc(-c3ccncc3)o2)n1 | 13.3
44 | Cc1ccc(-c2nc(CS(=O)(=O)CC(=O)N3CC(C)CC(C)C3)c(C)o2)cc1 (stereo unspecified) | 2.5
45 | CCC1(c2ccc(F)cc2)NC(=O)N(CC(=O)c2ccc[nH]2)C1=O (stereo unspecified) | 11.1
46 | Cc1ccc(-n2c(SCC(N)=O)nnc2-c2ccccn2)cc1 | 5.9
47 | Cc1nc(CN2CCN(C(=O)c3ccc(Br)cc3)CC2)cs1 | 8.9
48 | CC1(C)CC(=O)C2=C(C1)N(CC1CCCO1)C(=O)NC2(C(F)(F)F)C(F)(F)F (stereo unspecified) | 7.8
49 | COc1cc(/C=N/n2cnnc2)ccc1OCC(=O)N1CCOCC1 | 9.7
50 | Cc1cc(C(=O)CSc2nncs2)c(C)n1-c1c(C)n(C)n(-c2ccccc2)c1=O | 6.8
51 | COc1ccc(NC(=O)CSc2nnc(Cc3cccn3C)n2CCc2ccccc2)cc1OC | 21.5
52 | Cc1oc(CC(C)C)cc1C(=O)Nc1ccc(C(=O)O)cc1 | -1.6
53 | C=CCn1c(COc2ccccc2)nnc1SCc1ccc(C#N)cc1 | 5
54 | O=C1C2CCCN2C(c2ccccc2)N1c1cccc(Cl)c1 (stereo unspecified) | 2.8
55 | COc1ccc(-c2ccc(-c3noc(-c4ccccc4C)n3)c(OC)n2)cc1 | 6.5
56 | CCCCn1c(Cl)nc2c1c(=O)n(C)c(=O)n2C | 13.4
57 | CCOc1ccc(S(=O)(=O)Nc2nc3ccccc3nc2N2CCN(C)CC2)cc1 | 0.5
58 | O=C(c1cccnc1)N1CCN(C(=O)c2cccs2)CC1 | 4.7
59 | Cc1ccc(CC(=O)Nc2cccc(C)n2)cc1 | 6
60 | C=CCOC(=O)CCCC(=O)NC1CCCCC1 | 3.4
61 | CCOC(=O)C1Cc2cc3c(cc2C1=O)CC(C(=O)OCC)C3=O (stereo unspecified) | 8.4
